This passage reports habituation and combined optomotor response results from the supplement of paper PMC9950053.

Structures can show the parent of a compound that is named as a salt.

One assay relates to Danio rerio larvae (5 dpf). Briefly: habituation (activity change first vs second 5 min of 1-s interval sound, period 17) minus DMSO control (percentage points); higher = larger habituation measure than DMSO larvae. Particulars: 10 µM; exposure time: 3 h pre-incubation + 3 h imaging. Put shortly: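 At 28.5 °C, 5 dpf wild-type zebrafish larvae were treated with compounds (10 µM final) for 3 h ahead of and 3 h during imaging at one frame every 6 s. Tracks came from Z-LaP Tracker, discarding detections under 0.5 probability and any larva moving under 1% of the time. Each behavioural value is the difference, in percentage points, between the treated group mean and the control mean, with 48 larvae per group and 844 in the control.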
With `CN1CC(=O)N2[C@H](c3ccc4c(c3)OCO4)c3[nH]c4ccccc4c3C[C@@H]2C1=O` [Tadalafil], the habituation was -0.158.
Regarding `CC(c1cc2ccccc2s1)N(O)C(N)=O` (configuration not stated) [Zileuton], the habituation worked out at 7.74.
As to `CCOc1cc(CC(=O)N[C@@H](CC(C)C)c2ccccc2N2CCCCC2)ccc1C(=O)O` [Repaglinide], the habituation is -7.53.

Another assay deals with Danio rerio larvae (5 dpf). The assay is described as follows: combined optomotor response (time in upper well half, down vs up moving lines, periods 7-14) minus DMSO control (percentage points); higher = stronger optomotor response than DMSO larvae. Particulars: 10 µM; exposure time: 3 h pre-incubation + 3 h imaging.
On to `Nc1nc(NC2CC2)c2ncn([C@H]3C=C[C@@H](CO)C3)c2n1` [Abacavir hemisulfate], for which the combined optomotor response was found to be 4.25.
Same read-out and setting: as for `CN1CC(=O)N2[C@H](c3ccc4c(c3)OCO4)c3[nH]c4ccccc4c3C[C@@H]2C1=O` [Tadalafil], the figure is -1.2; as for `CC/C(=C(\c1ccccc1)c1ccc(OCCN(C)C)cc1)c1ccccc1` [Tamoxifen citrate], -10.7; as for `COc1c(C)c2c(c(O)c1C/C=C(\C)CCC(=O)OCCN1CCOCC1)C(=O)OC2` [Mycophenolate mofetil], 12.9.
On to `CCc1ccc(CCOc2ccc(CC3SC(=O)NC3=O)cc2)nc1` (configuration not stated) [Pioglitazone hydrochloride], for which the combined optomotor response was -1.77.
As to `CC(C)c1nc(N(C)S(C)(=O)=O)nc(-c2ccc(F)cc2)c1/C=C/[C@@H](O)C[C@@H](O)CC(=O)O` [Rosuvastatin calcium], the combined optomotor response was 6.26.
As to `CCCCCOC(=O)Nc1nc(=O)n([C@@H]2O[C@H](C)[C@@H](O)[C@H]2O)cc1F` [Capecitabine], the combined optomotor response amounted to 4.98.
For the molecule `CC(=O)O[C@H]1C(=O)[C@@]2(C)[C@H]([C@H](OC(=O)c3ccccc3)[C@]3(O)C[C@H](OC(=O)[C@H](O)[C@@H](NC(=O)c4ccccc4)c4ccccc4)C(C)=C1C3(C)C)[C@]1(OC(C)=O)CO[C@@H]1C[C@@H]2O` [Taxol], the combined optomotor response was -0.695.
Same read-out and setting: under `Clc1ccc(COC(Cn2ccnc2)c2ccc(Cl)cc2Cl)c(Cl)c1` (configuration not stated) [Miconazole nitrate] stands -12.3.
As to `Cc1ccc(N(CC2=NCCN2)c2cccc(O)c2)cc1` [Phentolamine Mesylate], the combined optomotor response was found to be 7.07.
On to `CC(C)n1c(/C=C/C(O)CC(O)CC(=O)O)c(-c2ccc(F)cc2)c2ccccc21` (configuration not stated) [Fluvastatin sodium], for which the combined optomotor response was -0.348.
As to `CCOC(=O)c1ncn2c1CN(C)C(=O)c1cc(F)ccc1-2` [Flumazenil], the combined optomotor response amounted to 3.13.
For the molecule `O=C(c1ccc(OCCN2CCCCC2)cc1)c1c(-c2ccc(O)cc2)sc2cc(O)ccc12` [Raloxifene hydrochloride], the combined optomotor response was -1.27.
In the case of `O=C(Nc1c(Cl)cncc1Cl)c1ccc(OC(F)F)c(OCC2CC2)c1` [Roflumilast], the combined optomotor response is -6.05.
On the same count and under the same terms, as for `OCCOCCN1CCN(C2=Nc3ccccc3Sc3ccccc32)CC1` [Quetiapine hemifumarate], the figure is 8.62; as for `CC(c1cc2ccccc2s1)N(O)C(N)=O` (configuration not stated) [Zileuton], -0.859; as for `CC(C)(C#N)c1cc(Cn2cncn2)cc(C(C)(C)C#N)c1` [Anastrozole], -1.87.
For `Cc1cc(C2CCCCC2)n(O)c(=O)c1` [Ciclopirox], the combined optomotor response is 5.45.
Same read-out and setting: as for `CC(=O)O[C@]1(C(C)=O)CC[C@H]2[C@@H]3C=C(C)C4=CC(=O)CC[C@]4(C)[C@H]3CC[C@@]21C` [Megestrol Acetate], the figure is -8.35; as for `CN1CC2c3ccccc3Oc3ccc(Cl)cc3C2C1` (configuration not stated) [Asenapine maleate], -7.09.
With `O=C(NCC1CCCCN1)c1cc(OCC(F)(F)F)ccc1OCC(F)(F)F` (configuration not stated) [Flecainide acetate], the combined optomotor response is 2.85.
As to `CCOc1cc(CC(=O)N[C@@H](CC(C)C)c2ccccc2N2CCCCC2)ccc1C(=O)O` [Repaglinide], the combined optomotor response was 2.6.
The same measure, in the same setting: as for `C/C(O)=C(\C#N)C(=O)Nc1ccc(C(F)(F)F)cc1` [Teriflunomide], the figure is -4.96; as for `COc1ccc(C[C@@H](C)NC[C@H](O)c2ccc(O)c(NC=O)c2)cc1` [Arformoterol tartrate], -7.68.
The same measure, in the same setting: as for `Cc1nnc(C(C)C)n1C1C[C@H]2CC[C@@H](C1)N2CC[C@H](NC(=O)C1CCC(F)(F)CC1)c1ccccc1` (stereo in doubt) [Maraviroc], the figure is 0.791; as for `CN1CCC[C@@H]1Cc1c[nH]c2ccc(CCS(=O)(=O)c3ccccc3)cc12` [Eletriptan hydrobromide], -0.376.
Same read-out and setting: as for `CCCc1nc(C(C)(C)O)c(C(=O)O)n1Cc1ccc(-c2ccccc2-c2nnn[nH]2)cc1` [Olmesartan], the figure is 1.99.
Consider `CN1CCN(CCCN2c3ccccc3Sc3ccc(Cl)cc32)CC1` [Prochlorperazine dimaleate], for which the combined optomotor response amounted to 6.24.
Same read-out and setting: as for `COC(c1ccccc1)(c1ccccc1)[C@H](Oc1nc(C)cc(C)n1)C(=O)O` [Ambrisentan], the figure is 0.559.
